# Data as given in ChEMBL document CHEMBL2218924, “A broad activity screen in support of a chemogenomic map for kinase signalling research and drug discovery” (Biochem J, 2013).
# Experiments:
# [1] = target: T1, Protein kinase C zeta type (Homo sapiens) (UniProt Q05513); details: at 1 µM
# T1 sequence (whole entry): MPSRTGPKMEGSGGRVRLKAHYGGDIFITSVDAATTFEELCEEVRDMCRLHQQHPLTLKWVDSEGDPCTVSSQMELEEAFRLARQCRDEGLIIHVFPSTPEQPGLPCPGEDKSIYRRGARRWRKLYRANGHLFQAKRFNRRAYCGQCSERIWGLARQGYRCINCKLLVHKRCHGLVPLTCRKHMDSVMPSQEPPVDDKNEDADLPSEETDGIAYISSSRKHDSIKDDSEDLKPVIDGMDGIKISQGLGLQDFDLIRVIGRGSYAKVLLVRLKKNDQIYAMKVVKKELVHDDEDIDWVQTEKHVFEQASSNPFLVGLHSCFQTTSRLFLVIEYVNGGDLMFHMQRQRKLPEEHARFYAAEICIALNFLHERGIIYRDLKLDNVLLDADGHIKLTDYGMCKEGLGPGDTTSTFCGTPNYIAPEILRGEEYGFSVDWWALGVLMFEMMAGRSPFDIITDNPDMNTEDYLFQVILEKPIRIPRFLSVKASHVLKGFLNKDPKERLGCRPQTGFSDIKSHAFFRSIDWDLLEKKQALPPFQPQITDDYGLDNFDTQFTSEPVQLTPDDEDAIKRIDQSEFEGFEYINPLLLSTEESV
# [2] = target: T2, Mitogen-activated protein kinase kinase kinase 5 (Homo sapiens) (UniProt Q99683); details: at 10 µM
# T2 sequence (whole entry): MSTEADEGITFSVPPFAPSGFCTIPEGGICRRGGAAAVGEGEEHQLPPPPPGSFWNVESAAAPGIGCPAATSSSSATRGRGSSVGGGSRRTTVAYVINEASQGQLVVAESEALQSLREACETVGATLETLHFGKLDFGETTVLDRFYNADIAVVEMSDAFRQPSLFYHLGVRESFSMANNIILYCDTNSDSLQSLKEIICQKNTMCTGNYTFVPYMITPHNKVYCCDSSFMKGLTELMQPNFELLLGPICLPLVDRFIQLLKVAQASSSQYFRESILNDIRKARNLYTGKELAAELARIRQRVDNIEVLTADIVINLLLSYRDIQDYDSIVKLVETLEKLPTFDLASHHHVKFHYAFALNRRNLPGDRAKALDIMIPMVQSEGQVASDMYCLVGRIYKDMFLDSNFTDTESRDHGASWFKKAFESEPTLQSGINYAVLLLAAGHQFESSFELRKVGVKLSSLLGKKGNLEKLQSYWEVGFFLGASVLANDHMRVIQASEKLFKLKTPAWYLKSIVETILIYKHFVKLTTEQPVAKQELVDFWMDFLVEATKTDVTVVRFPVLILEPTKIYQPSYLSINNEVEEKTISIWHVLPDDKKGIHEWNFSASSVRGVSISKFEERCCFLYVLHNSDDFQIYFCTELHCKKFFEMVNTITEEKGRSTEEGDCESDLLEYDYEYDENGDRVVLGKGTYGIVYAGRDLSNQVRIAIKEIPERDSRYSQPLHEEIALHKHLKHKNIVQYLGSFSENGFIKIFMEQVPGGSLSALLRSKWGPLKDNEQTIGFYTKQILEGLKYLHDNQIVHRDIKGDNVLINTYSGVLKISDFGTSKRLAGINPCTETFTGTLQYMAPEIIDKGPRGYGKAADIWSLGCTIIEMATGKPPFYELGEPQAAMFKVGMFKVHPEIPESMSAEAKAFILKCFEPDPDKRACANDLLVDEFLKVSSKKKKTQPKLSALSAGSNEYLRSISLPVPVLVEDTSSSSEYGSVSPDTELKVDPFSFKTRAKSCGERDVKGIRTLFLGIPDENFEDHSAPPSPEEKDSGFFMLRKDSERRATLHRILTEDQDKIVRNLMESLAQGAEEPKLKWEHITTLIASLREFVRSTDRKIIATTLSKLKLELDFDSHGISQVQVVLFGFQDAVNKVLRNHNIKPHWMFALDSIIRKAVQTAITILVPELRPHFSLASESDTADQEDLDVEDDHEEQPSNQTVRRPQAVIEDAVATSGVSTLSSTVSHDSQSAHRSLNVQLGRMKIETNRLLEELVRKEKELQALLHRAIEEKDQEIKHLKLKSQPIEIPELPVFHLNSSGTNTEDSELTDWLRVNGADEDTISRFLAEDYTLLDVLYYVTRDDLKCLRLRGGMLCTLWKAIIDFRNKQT
# [3] = target: Tyrosine-protein kinase ABL1 (Homo sapiens) (UniProt P00519); details: at 1 µM
# Sequence of Tyrosine-protein kinase ABL1 (Homo sapiens) (P00519 whole entry): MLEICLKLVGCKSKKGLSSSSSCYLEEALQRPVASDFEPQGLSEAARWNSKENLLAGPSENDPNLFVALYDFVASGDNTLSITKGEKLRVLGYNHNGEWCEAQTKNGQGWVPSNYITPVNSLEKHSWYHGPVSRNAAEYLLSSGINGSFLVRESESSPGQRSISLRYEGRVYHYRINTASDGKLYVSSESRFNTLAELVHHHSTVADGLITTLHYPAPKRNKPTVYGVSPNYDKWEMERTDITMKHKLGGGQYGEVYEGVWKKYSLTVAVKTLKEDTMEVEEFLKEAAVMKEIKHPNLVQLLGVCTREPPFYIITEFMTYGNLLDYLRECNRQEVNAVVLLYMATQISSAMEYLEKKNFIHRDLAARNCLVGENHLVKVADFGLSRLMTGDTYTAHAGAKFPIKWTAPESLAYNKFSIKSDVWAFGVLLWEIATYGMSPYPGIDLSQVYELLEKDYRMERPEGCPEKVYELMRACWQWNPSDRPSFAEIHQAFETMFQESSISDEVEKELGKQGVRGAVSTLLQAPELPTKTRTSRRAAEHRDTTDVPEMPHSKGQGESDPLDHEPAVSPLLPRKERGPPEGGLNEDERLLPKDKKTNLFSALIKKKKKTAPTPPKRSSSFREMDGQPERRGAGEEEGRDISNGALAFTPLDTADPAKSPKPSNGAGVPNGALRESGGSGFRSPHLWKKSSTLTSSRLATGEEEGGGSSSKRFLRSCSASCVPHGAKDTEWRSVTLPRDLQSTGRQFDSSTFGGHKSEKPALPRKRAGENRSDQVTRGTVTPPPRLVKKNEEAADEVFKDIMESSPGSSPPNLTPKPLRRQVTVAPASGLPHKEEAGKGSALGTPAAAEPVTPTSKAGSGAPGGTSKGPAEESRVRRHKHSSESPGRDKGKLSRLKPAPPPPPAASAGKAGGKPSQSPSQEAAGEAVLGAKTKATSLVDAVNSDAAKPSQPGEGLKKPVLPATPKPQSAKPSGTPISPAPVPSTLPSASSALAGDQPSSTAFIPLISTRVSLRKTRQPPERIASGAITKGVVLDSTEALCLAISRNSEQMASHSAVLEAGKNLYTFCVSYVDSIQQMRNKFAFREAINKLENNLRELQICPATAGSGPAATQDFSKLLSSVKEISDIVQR
# [4] = target: Tyrosine-protein kinase ABL1 (Homo sapiens) (UniProt P00519); details: at 10 µM
# [5] = target: Tyrosine-protein kinase ABL2 (Homo sapiens) (UniProt P42684); details: at 1 µM
# Sequence of Tyrosine-protein kinase ABL2 (Homo sapiens) (P42684 whole entry): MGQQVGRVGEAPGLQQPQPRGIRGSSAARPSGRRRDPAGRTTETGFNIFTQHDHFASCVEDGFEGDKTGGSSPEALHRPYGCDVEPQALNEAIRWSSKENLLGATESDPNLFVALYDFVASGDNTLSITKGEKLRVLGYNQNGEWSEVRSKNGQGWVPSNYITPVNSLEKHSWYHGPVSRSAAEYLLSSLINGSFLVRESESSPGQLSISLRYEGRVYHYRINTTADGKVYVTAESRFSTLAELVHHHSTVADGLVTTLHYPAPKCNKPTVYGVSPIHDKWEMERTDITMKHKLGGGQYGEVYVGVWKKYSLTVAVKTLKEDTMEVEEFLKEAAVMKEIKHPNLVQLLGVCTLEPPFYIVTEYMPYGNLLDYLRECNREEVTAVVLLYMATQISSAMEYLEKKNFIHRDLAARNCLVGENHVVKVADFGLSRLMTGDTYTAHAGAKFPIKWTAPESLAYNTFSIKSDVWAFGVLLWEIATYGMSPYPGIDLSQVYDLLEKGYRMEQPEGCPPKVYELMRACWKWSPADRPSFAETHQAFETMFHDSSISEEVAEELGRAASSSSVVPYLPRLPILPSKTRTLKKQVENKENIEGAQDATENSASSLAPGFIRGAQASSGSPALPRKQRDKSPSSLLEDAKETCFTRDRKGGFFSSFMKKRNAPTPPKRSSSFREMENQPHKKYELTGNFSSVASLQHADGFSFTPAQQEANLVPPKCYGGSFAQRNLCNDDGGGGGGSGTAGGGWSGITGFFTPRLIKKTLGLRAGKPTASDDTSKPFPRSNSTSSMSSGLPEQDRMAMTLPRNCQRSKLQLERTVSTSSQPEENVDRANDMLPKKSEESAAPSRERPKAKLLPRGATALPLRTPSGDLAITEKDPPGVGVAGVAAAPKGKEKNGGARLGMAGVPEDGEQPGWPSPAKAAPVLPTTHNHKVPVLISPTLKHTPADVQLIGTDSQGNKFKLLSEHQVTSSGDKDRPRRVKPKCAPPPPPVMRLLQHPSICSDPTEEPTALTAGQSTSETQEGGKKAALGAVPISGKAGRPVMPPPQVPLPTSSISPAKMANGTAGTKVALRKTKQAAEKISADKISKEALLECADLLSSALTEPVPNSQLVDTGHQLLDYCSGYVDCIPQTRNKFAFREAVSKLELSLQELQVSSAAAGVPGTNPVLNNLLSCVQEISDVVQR
# [6] = target: Tyrosine-protein kinase ABL2 (Homo sapiens) (UniProt P42684); details: at 10 µM
# [7] = target: T3, Aurora kinase A (Homo sapiens) (UniProt O14965); details: at 1 µM
# T3 sequence (whole entry): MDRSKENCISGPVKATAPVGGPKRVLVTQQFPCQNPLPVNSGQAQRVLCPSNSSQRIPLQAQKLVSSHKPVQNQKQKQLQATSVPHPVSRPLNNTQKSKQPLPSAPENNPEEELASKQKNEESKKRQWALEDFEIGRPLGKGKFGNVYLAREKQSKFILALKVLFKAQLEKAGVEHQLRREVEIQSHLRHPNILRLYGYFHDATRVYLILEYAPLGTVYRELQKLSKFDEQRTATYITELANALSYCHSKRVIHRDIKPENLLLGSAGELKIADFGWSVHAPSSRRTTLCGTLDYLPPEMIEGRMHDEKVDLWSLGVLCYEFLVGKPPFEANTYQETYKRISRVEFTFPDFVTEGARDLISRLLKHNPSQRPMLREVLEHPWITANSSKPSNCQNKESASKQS
# [8] = target: T3, Aurora kinase A (Homo sapiens); details: at 10 µM
# [9] = target: Aurora kinase B (Homo sapiens) (UniProt Q96GD4); details: at 1 µM
# Sequence of Aurora kinase B (Homo sapiens) (Q96GD4 whole entry): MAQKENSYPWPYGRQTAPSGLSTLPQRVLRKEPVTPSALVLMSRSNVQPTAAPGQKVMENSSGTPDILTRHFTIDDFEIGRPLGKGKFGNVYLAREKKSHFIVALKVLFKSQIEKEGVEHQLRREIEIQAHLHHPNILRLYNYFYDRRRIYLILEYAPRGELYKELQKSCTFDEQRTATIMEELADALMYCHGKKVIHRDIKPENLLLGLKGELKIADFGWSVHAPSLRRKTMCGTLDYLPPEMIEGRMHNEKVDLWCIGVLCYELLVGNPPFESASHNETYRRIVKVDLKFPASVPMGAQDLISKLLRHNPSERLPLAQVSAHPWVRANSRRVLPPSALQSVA
# [10] = target: Aurora kinase B (Homo sapiens) (UniProt Q96GD4); details: at 10 µM
SMILES,residual activity [1],residual activity [2] [%],residual activity [3] [%],residual activity [4] [%],residual activity [5] [%],residual activity [6] [%],residual activity [7] [%],residual activity [8] [%],residual activity [9] [%],residual activity [10] [%]
COc1ccc(CNc2nc(N(CCO)CCO)nc3c2ncn3C(C)C)cc1,105% (inactive),85,100,73,113,76,89,96,95,73
Nc1cccc(-c2cc3c(Oc4cccc(O)c4)ncnc3[nH]2)c1,,95,-6,-5,-3,-2,28,1,9,0
N#CC(C#N)=C(N)/C(C#N)=C/c1ccc(O)cc1,,93,87,78,,,83,85,81,62
c1ccc(-c2n[nH]cc2-c2ccnc3ccccc23)nc1,108% (inactive),105,69,14,64,18,99,103,75,51
COc1cc2ncnc(Nc3ccc(O)c(Br)c3)c2cc1OC,96% (inactive),82,64,13,76,22,49,26,43,2
Cc1cc(Nc2nc(-c3ccccc3)nc3ccccc23)n[nH]1,110% (inactive),100,54,,33,3,1,0,-2,0
CC(=O)c1ccc(N2CCOCC2)cc1O,107% (inactive),95,,,110,102,109,100,100,95
Oc1n[nH]c2nnc(-c3c(-c4ccccc4)nn4ccccc34)cc12,107% (inactive),105,81,,95,64,104,93,5,2
CO[C@@H]1[C@H](N(C)C(=O)c2ccccc2)C[C@H]2O[C@]1(C)n1c3ccccc3c3c4c(c5c6ccccc6n2c5c31)C(=O)NC4,101% (inactive),75,89,,77,45,-3,-2,1,3
O=c1cc(-c2cccc3c2Sc2ccccc2S3)oc(N2CCOCC2)c1,107% (inactive),98,99,89,97,90,101,120,105,92
O=C1Nc2ccc(Br)cc2/C1=C\c1cc2c([nH]1)CCCC2,103% (inactive),81,105,75,,,,,18,8
Cc1cncc2cccc(S(=O)(=O)N3CCCN(C(=O)CN)C[C@H]3C)c12,88% (inactive),87,88,,,92,64,36,6,3
O=C1c2ccccc2-[n+]2ccc3c([nH]c4ccccc43)c21,98% (inactive),92,102,102,111,87,101,89,93,52
Cc1cccc(-c2[nH]c(C(C)(C)C)nc2-c2ccc3c(c2)OCO3)n1,,88,96,102,,97,93,,106,95
COc1cc2ncnc(N3CCN(C(=O)Nc4ccc(Oc5ccccc5)cc4)CC3)c2cc1OC,113% (inactive),67,,,110,118,51,48,15,7
CN(C)c1ccc(/C=C2\C(=O)Nc3ccccc32)cc1,118% (inactive),99,100,87,103,89,56,26,13,4
COc1cc2ncnc(Nc3ccc(NC(=O)c4ccccc4)cc3)c2cc1OC,110% (inactive),100,101,81,,93,18,12,2,0
CC#CC(=O)Nc1cc2c(Nc3ccc(F)c(Cl)c3)ncnc2cn1,97% (inactive),94,92,91,118,74,106,108,114,85
COc1cc2ncc(-c3ccccc3)nc2cc1OC,,77,96,83,99,84,83,98,83,50
